According to PubChem BioAssay (Tox21):
Results filed as inconclusive are left out. Unmarked numbers belong to inactive results. Active and inactive are the calls of the source. Calls come from the whole dose curve; as a rule, active = well fitted activation curve with a large enough effect in the repeat runs; inconclusive = weak or mixed curves; inactive = flat fitted curve, though single readings scatter.
% is set by controls: 0 for no effect and ±100 for the full control effect; potency is the fitted concentration of half-maximal effect.

Assay: A CellTox Green Cytotoxicity Assay to monitor cytotoxicity in HepG2 cells - 8 hour (AID 1224890); note: nearly all actives have a fitted effect of over 45% in size
Conditions: CellTox Green fluorescence; series mostly up to 76.8 µM; cytotoxicity increase: at the top concentration
Source text: National Center for Advancing Translational Sciences [NCATS]
NIH Chemical Genomics Center [NCGC]
U.S. Environmental Protection Agency [EPA]
National Institutes of Environmental Health Sciences [NIEHS]
National Toxicology Program [NTP]
Cell-based models are critical for drug discovery. Determining the natural cytotoxic effects resulting from test compounds is an essential research activity. A CellTox Green Cytotoxicity Assay to monitor cytotoxicity in real time of continues cell culture during 40 hours of the compound treatment was used to screen Tox21 10K library compounds in HepG2 cells. CellTox Green Cytotoxicity Assay is a nonlytic, homogeneous, biofluorescent method to measure cytotoxicity in cell culture after experimental manipulation. The assay system uses a proprietary asymmetric cyanine dye that is excluded from viable cells but preferentially stains the dead cell's DNA. […] Viable cells produce no appreciable increases in fluorescence. Therefore, the fluorescence signal produced by the binding interaction with dead cell DNA is proportional to cytotoxicity.
The mixture of HepG2 cell suspension and reagents were dispensed at 600cells/6 ul/well in 1536-well tissue culture treated black solid bottom plates using a Multidrop dispenser. After the assay plates were incubated at a 37 C/5% CO2 incubator for 5 hours, 23 nL of compounds dissolved in DMSO, positive and negative controls was transferred to the assay plate by a pintool work station. The plates were incubated at 37 C for 40 hours. The fluorescence intensity were measured at 0h, 8h, 16h, 24h, 32h and 40h time points using ViewLux plate reader during compound treatment.
With `COc1cc2c(cc1OC)-c1cc(=Nc3c(C)cc(C)cc3C)n(C)c(=O)n1CC2` the “cytotoxicity increase” value was -0.693% [at 35.3 µM]. With `CCCCCCCCCCCC(=O)[O][Sn]([CH2]CCC)([CH2]CCC)[O]C(=O)CCCCCCCCCCC` the “cytotoxicity increase” value was 4.71% [at 35.3 µM]. With `O=C(O)C(Cc1cc(I)c(O)c(I)c1)c1ccccc1` (stereo not given) the “cytotoxicity increase” value was -3.04% [at 35.3 µM]. With `CCC(C)(C)C1CCC(O)CC1` (stereo not given) the “cytotoxicity increase” value was 22.9%. In the case of `CC(C)=CC=O`, the “cytotoxicity increase” value is reported as -11.8%. With `COC(=O)CC(=O)C(C)(C)C` the “cytotoxicity increase” value was -2.58%. For `Cc1cc(S(=O)(=O)O)ccc1N=Nc1c(O)ccc2ccccc12`, the “cytotoxicity increase” value was -25.9%. For `Cc1nccn1-c1ccc(Sc2cccc(C3(C(N)=O)CCOCC3)c2)cc1`, the “cytotoxicity increase” value was 2.84%. With `Cc1ccc(S)cc1` the “cytotoxicity increase” value was -6.84%. With `O=C(c1ccc(O)cc1)c1ccc(Cl)cc1` the “cytotoxicity increase” value was -5.04%. With `O=C1NCCN1` the “cytotoxicity increase” value was 0.0545%. In the case of `CC(C)(CCl)c1ccccc1`, the “cytotoxicity increase” value is reported as -0.753%. In the case of `C=CC(C)=CCC=C(C)C`, the “cytotoxicity increase” value is reported as -4.08%. In the case of `Fc1ccccc1[C@@H](F)COC1CCC(Nc2ncnc3[nH]ncc23)CC1` (stereo not given in full), the “cytotoxicity increase” value is reported as 14.7%. With `CCCCCCCCCCCCCCC[C@H](O)[C@@H](N)CO` the Potency was 23.9 µM (active). In the case of `Cc1oncc1C(=O)Nc1ccc(C(F)(F)F)cc1`, the Potency is reported as “inactive”. In the case of `CCC(=O)OC/C=C/c1ccccc1`, the Potency is reported as “inactive”. For `CCCCCCCCCCOS(=O)(=O)O`, the “cytotoxicity increase” value was -12.4%. With `C/C(=N/NC(=O)c1ccncc1)C(=O)O` the “cytotoxicity increase” value was 25% [at 35.3 µM]. In the case of `CC(C)(C)C(=O)C(Oc1ccc(Cl)cc1)n1ccnc1` (stereo not given), the “cytotoxicity increase” value is reported as -1.15% [at 35.3 µM]. With `O=C(CCCN1CCN(c2ccc(F)cc2)CC1)NC1c2ccccc2CSc2ccccc21` (stereo not given) the “cytotoxicity increase” value was 14.8% [at 35.3 µM]. In the case of `CCn1nc(C)c2c1C(=O)NCC(c1ccc(O)cc1)=N2`, the “cytotoxicity increase” value is reported as -6.72%. In the case of `C[N+](C)(C)CCOC(N)=O`, the “cytotoxicity increase” value is reported as -2.4% [at 35.3 µM]. For `CO[C@H]1C=CO[C@@]2(C)Oc3c(C)c(O)c4c(O)c(c5c(c4c3C2=O)=NC2(CCN(CC(C)C)CC2)N=5)NC(=O)/C(C)=C\C=C/[C@H](C)[C@H](O)[C@@H](C)[C@@H](O)[C@@H](C)[C@H](OC(C)=O)[C@@H]1C`, the “cytotoxicity increase” value was -14.8%. For `CO[C@@]12[C@H](COC(N)=O)C3=C(C(=O)C(C)=C(N)C3=O)N1C[C@@H]1N[C@@H]12`, the “cytotoxicity increase” value was -0.436% [at 35.3 µM]. With `CNC(=O)N(c1ccccc1)c1ccccc1` the “cytotoxicity increase” value was 5.56%. For `CC(Cl)C(Cl)Cl` (stereo not given), the “cytotoxicity increase” value was -0.716%. In the case of `COC(=O)c1cc(Cl)ccc1NS(=O)(=O)C(F)(F)F`, the “cytotoxicity increase” value is reported as 6.64% [at 35.3 µM]. In the case of `CCC(C)(O)CCC=C(C)C` (stereo not given), the “cytotoxicity increase” value is reported as -11.2%. With `CN1CCCN=C1/C=C/c1cccs1` the “cytotoxicity increase” value was -4.39% [at 35.3 µM]. With `O=C(O)c1c(O)c(-c2ccccc2)nc2ccccc12` the “cytotoxicity increase” value was -16.5% [at 35.3 µM]. For `c1ccc(COCc2ccccc2)cc1`, the “cytotoxicity increase” value was 2.33%. In the case of `CC(COc1ccc(C(C)(C)C)cc1)OS(=O)OCCCl` (stereo not given), the “cytotoxicity increase” value is reported as -1.6%. In the case of `O=C(O)c1cccc(O)c1`, the “cytotoxicity increase” value is reported as -2.56%. For `C[N+]1(C)CCC(=C(c2ccccc2)c2ccccc2)CC1`, the “cytotoxicity increase” value was -9.77% [at 35.3 µM]. In the case of `Nc1ccc(Cl)cc1[N+](=O)[O-]`, the “cytotoxicity increase” value is reported as -11.4%. For `Cc1cc2nc3ccc(=[N+](C)C)cc-3sc2cc1N`, the “cytotoxicity increase” value was -38.6% [at 35.3 µM]. With `Cc1cc(O)c2c(O)c3c(O)cccc3cc2c1` the “cytotoxicity increase” value was -2.55% [at 35.3 µM]. With `CCNC(=O)N1CCN(CCCC(c2ccc(F)cc2)c2ccc(F)cc2)CC1` the “cytotoxicity increase” value was 0.223% [at 35.3 µM]. In the case of `CCCCOC(=O)CCS`, the “cytotoxicity increase” value is reported as -4.03%.
